Results as given in ChEMBL document CHEMBL3988442, “University of Dundee, Small-Polar-MMV Screening Library” (2021).
The whole screen tested about 48,000 compounds, of which about 13,000 (27%) showed an effect of 50% or more. The list shows a part of the results.

tested on: Wolbachia pipientis; test: Anti-Wolbachia Cell-Based Screen; type: functional; set-up: scale not given: in the data most compounds retested in dose-response had high values; settings: 5 µM

Going from Cc1cc(C(=O)N(C)Cc2ccoc2)c(NC(=O)C(C)(C)C)s1 to CCOCc1ccccc1NC(=O)NCC(C)(O)c1cc(C)oc1C (stereo not drawn), the “Percent Effect” value falls from -2.438% to -7.22%.

Going from Cn1c(CS(=O)(=O)Cc2ccc(Cl)cc2)cc(=O)n(C)c1=O to Cc1nc(-c2ccc(Cl)cc2)n(CC(=O)NC(C)C)c(=O)c1CCO, the “Percent Effect” value rises from 5.826% to 129.7%.

First: C/C=C(\C)CN1CCC2(CCC(=O)N2OCc2ccccc2F)CC1
Second: O=C1CCCN1CCCC(=O)N1CCCCC1c1ccc(F)cc1 (stereo not drawn)
The “Percent Effect” value of the first is higher: 2.227% for the first, -8.614% for the second.

First: CCc1ccccc1OC1CN(C(=O)CN(C)Cc2cccnc2)C1
Second: CCOc1ccccc1CC(=O)N1C[C@@H](C(=O)O)[C@H](c2ccncc2)C1
The “Percent Effect” value of the first is lower: -4.322% for the first, 102.2% for the second.

Going from CCN(CC)C(=O)Cn1c(C)cc2nc(SC)n(CC(C)C)c(=O)c21 to CCN(CC)C(=O)Cn1c(-c2ccc(Cl)cc2)nc(C)c(CCO)c1=O, the “Percent Effect” value rises from 2.572% to 119.6%.

First: Cc1noc(Cl)c1CC(=O)NCCOc1ccc(F)cc1F
Second: COCCNC(=O)Cn1c(-c2ccc(F)cc2)nc(C)c(CCO)c1=O
The “Percent Effect” value of the first is lower: 16.27% for the first, 103.8% for the second.

Going from COCCNC(=O)c1sc(Nc2ccc(Cl)cn2)nc1C to COCCNC(=O)Cn1c(-c2ccc(Cl)cc2)nc(C)c(CCO)c1=O, the “Percent Effect” value rises from 19.38% to 140%.

First: COc1c(CNCCNC(=O)Cc2ccc(F)cc2)c(C)nn1C
Second: CCN(Cc1cnn(CC)c1)C(=O)Cn1c(=O)c(C)nc2ccccc21
The “Percent Effect” value of the first is higher: -0.8821% for the first, -5.598% for the second.

First: CC(CNC(=O)c1cccnc1O)Cn1cccn1 (stereo not drawn)
Second: CC(C)N1CCC(NCc2cccnc2N(C)Cc2ccccc2)CC1
The “Percent Effect” value of the first is higher: -0.5981% for the first, -0.8543% for the second.

Compared with O=C(NCCNS(=O)(=O)c1ccc(C(F)(F)F)cc1)c1ccoc1, O=C(CS(=O)(=O)c1ccc(Cl)cc1)NC1CCCc2ccccc21 (stereo not drawn) is lower in “Percent Effect” value: 7.368% for the first, 1.396% for the second.

Compared with CCCN1CCC(NC(=O)c2csc(C)c2C)CC1, Cc1cc(F)cc(S(=O)(=O)NCCCN2CCC(O)CC2)c1 is higher in “Percent Effect” value: 2.027% for the first, 17.75% for the second.

Compared with CC(C)OC(C)c1nnc(SCC(=O)O)n1-c1ccc(F)cc1F (stereo not drawn), CS(=O)(=O)NCc1cc(-c2cc(F)cc(F)c2)nc(N2CC[C@H](O)C2)n1 is higher in “Percent Effect” value: 15.24% for the first, 97.73% for the second.

First: N[C@H]1CN(C(=O)Cc2ccc(Cl)c(Cl)c2)C[C@@H]1C1CC1
Second: CCOc1ccc(CC(=O)N2C[C@H](C3CC3)[C@@H](N)C2)cc1
The “Percent Effect” value of the first is lower: 0.666% for the first, 13.07% for the second.

Compared with O=C(O)[C@@H]1CN(C(=O)Cc2ccccc2Cl)C[C@H]1C1CC1, CCOc1ccccc1CC(=O)N1C[C@@H](C(=O)O)[C@H](C2CC2)C1 is lower in “Percent Effect” value: 117.2% for the first, 111.1% for the second.

Compared with CCOc1ccccc1CC(=O)N1C[C@H](C2CC2)[C@@H](N)C1, CCOCCOc1ccccc1C(=O)N1C[C@H](C2CC2)[C@@H](N)C1 is lower in “Percent Effect” value: 104.9% for the first, -0.9919% for the second.

Going from O=C(O)[C@@H]1CN(C(=O)CCc2ccccn2)C[C@H]1c1ccccc1 to COc1ccccc1[C@@H]1CN(C(=O)Cc2csc(C)n2)C[C@H]1C(=O)O, the “Percent Effect” value rises from 11.77% to 12.9%.

Compared with N[C@H]1CN(C(=O)c2ccccc2OCc2ccccc2)C[C@@H]1C1CC1, CCCc1ncc(CN(C)C2CCCN(CCc3ccccc3)C2)cn1 (stereo not drawn) is lower in “Percent Effect” value: 10.21% for the first, -21.26% for the second.

Compared with Cc1nc(C)c(CC(=O)N2C[C@@H](C(=O)O)[C@H](c3ccncc3)C2)s1, Cc1nn2c(N3CCC(O)C3)cc(-c3ccccc3)nc2c1C (stereo not drawn) is higher in “Percent Effect” value: -15.05% for the first, 3.691% for the second.

First: O=C(O)[C@@H]1CN(Cc2cc3c(cc2Cl)OCO3)C[C@H]1C1CC1
Second: CNc1ncc(CN(C)C2CCN(C(C)C)CC2)cn1
The “Percent Effect” value of the first is lower: -1.718% for the first, 131.8% for the second.

First: CS(=O)(=O)N1C[C@H]2CNC[C@@]2(C(=O)NCCCc2ccccc2)C1
Second: CCSc1ccccc1C(=O)N1CC2(COC(C)(C)OC2)C1
The “Percent Effect” value of the first is higher: 15.21% for the first, 0.7993% for the second.

Going from C1CCCN(c2nc(C3CC3)ns2)CC1 to Cc1nc(N2CCCC2)nc(C)c1NS(C)(=O)=O, the “Percent Effect” value falls from 16.93% to 5.529%.

Compared with CCCS(=O)(=O)N1CCC2(CN(c3cnn(C)c3)C(=O)CN2C)C1.O=C(O)C(F)(F)F (stereo not drawn), Cn1cnc2c1C(C(=O)N1CCCC1)N(CC1CC1)CC2.O=C(O)C(F)(F)F (stereo not drawn) is higher in “Percent Effect” value: -3.589% for the first, 6.577% for the second.

Going from CS(=O)(=O)NCc1cc(-c2cc(F)cc(F)c2)nc(N2CCCC2)n1 to CS(=O)(=O)NCc1cc(-c2cc(F)cc(F)c2)nc(N2CCOCC2)n1, the “Percent Effect” value rises from 85.03% to 112.2%.

Compared with CCc1cc(NC(C)(C)C)nc(N2CCOCC2)n1, CCc1cc(NCCS(=O)(=O)N(C)C)nc(N2CCOCC2)n1 is higher in “Percent Effect” value: -8.862% for the first, 7.02% for the second.

First: Cc1cc(F)cc(CN2CCCn3nc(CNS(C)(=O)=O)cc3C2)c1
Second: CCc1ccc(CN2CCN(c3ccc(Cl)nn3)CC2)nc1
The “Percent Effect” value of the first is lower: -6.917% for the first, -1.382% for the second.

First: Cc1noc(C)c1CN(C)C(=O)C1CCCN1S(N)(=O)=O (stereo not drawn)
Second: CC(C)N1CCC(C(=O)N(C)C(C)c2ccon2)CC1 (stereo not drawn)
The “Percent Effect” value of the first is higher: 1.482% for the first, -1.072% for the second.

Compared with Cc1nc2ccccc2n(Cc2nnnn2C2CC2)c1=O, CN(C)c1cc2c(nn1)CCN(C(=O)c1cc3ccccc3[nH]c1=O)C2 is lower in “Percent Effect” value: 11.64% for the first, 4.124% for the second.

Going from CC(=O)N1CC[C@H]2CC(=O)N(C3CC3)CC[C@H]2C1 to COc1ncc(CN(C)C2CCN(C(C)C)CC2)cn1, the “Percent Effect” value rises from -2.772% to 134.1%.

Going from COCc1noc(-c2ccc(N3CCCC3c3ccc(F)cc3)nc2)n1 (stereo not drawn) to COc1ccc2c(c1)CC(NCc1cccc(OCC(N)=O)c1)CC2 (stereo not drawn), the “Percent Effect” value falls from 17.95% to 2.98%.

Compared with CCc1ncc(CN(C)C2CCN(C(C)C)CC2)cn1.O=C(O)CC(O)(CC(=O)O)C(=O)O, CCN1CCN(Cc2ccnc(-c3cccnc3)n2)CC1.O=C(O)CC(O)(CC(=O)O)C(=O)O is lower in “Percent Effect” value: 161.6% for the first, -7.954% for the second.

Going from COc1ncc(CN(CCN(C)C)Cc2ccc(C)s2)cn1 to CC(C)N1CCC(NCc2cccnc2N(C)C)CC1, the “Percent Effect” value falls from 7.179% to 4.897%.

For Cc1cc2cc(Nc3c(C#N)c(=O)n(C)c(=O)n3C)ccc2[nH]1, the “Percent Effect” value was 4.966%.
